# In all, about 33,000 sequences were measured (“E-score (-0.5 to 0.5)”: median about -0.011, highest 2% from about 0.28 on). This is one part of a sample in which the highest values are shown more often than they occur.
# Molecular target: T1, Gcr1 (UniProt P07261)
# T1 sequence: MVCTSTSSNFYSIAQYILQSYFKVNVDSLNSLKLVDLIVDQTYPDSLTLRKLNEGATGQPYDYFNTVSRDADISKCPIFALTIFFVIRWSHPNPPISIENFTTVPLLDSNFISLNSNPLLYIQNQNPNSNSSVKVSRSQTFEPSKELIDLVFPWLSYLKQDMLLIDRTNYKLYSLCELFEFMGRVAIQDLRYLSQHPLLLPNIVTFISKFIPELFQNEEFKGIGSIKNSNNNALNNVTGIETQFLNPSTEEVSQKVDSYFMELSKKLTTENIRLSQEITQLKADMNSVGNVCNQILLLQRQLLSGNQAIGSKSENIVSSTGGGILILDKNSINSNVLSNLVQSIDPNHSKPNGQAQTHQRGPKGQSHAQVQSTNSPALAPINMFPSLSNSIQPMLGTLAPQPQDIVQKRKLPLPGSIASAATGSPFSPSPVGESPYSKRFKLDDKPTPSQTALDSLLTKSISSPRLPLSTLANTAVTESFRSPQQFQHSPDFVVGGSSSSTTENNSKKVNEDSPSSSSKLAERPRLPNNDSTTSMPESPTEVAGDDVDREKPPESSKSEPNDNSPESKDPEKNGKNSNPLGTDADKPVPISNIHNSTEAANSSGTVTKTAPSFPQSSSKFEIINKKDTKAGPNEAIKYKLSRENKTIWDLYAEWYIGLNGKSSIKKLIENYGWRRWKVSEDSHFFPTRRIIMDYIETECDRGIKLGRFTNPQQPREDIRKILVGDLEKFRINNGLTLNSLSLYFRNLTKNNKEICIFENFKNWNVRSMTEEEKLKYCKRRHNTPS
# Assay: PBM E-score (8-mer binding enrichment) (E-score (-0.5 to 0.5)); higher = stronger / more preferred TF binding
# Details: protein concentration: 100 nM; construct: GST-full length
# Method in brief: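 Full-length yeast transcription factors or their DNA-binding domains, GST-tagged and expressed with PURExpress, were applied at about 100-200 nM to universal all-10-mer Agilent arrays. These arrays had been made double-stranded by primer extension on fresh or once-stripped slides. Detection used fluorescent anti-GST, normalisation used masliner, and E-scores for ungapped eight-base words pooled with reverse complements came from the Universal PBM Analysis Suite.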
row,Sequence,PBM E-score
1,ACGCCGGA,0.0899
2,ATGTTGTC,-0.117
3,TAATGGAA,0.28
4,TTGTGAAA,0.0169
5,AGATGCTG,0.282
6,GCACCAAC,0.197
7,GAGGATAC,-0.00197
8,AAGCGCCT,0.0782
9,ACGTCCAA,0.00712
10,TATTGCCA,0.00643
11,GACCACAA,0.0254
12,ATGACCCG,-0.321
13,ACGCTTCG,-0.0461
14,ATGACATA,0.127
15,GCCGCCAA,0.125
16,TCCATAGA,0.203
17,CCGGCACC,0.28
18,CAGCAGCC,0.359
19,TAGAGGAA,0.396
20,GAAGAAGC,0.318
21,GCAGCTAC,0.267
22,CGCTAGTC,-0.153

row,Sequence,PBM E-score
1,AACCTGTA,0.211
2,ACACGAAA,-0.131
3,ATAGGATG,0.333
4,GTGGGGTA,0.286
5,ACTTGCAC,-0.126
6,AGAAGTTA,0.0491
7,AGGCTTCC,0.436
8,ACGTCCCC,-0.0668
9,GCCAAAAC,0.128
10,ACGACGCC,0.217
11,CTGGAAAC,0.196
12,CCGGTACG,-0.0393
13,CACAATGA,0.0838
14,CCATTTTA,0.23
15,AAGTTTGG,0.179
16,CAAGCGCG,-0.0724
17,CCTACTAC,-0.0926
18,AACGTCCT,0.043
19,AAGCTTCT,0.184
20,GTGTATAA,-0.0442
21,GCCACAAA,0.0996
22,AGAGCCAC,0.13

row,Sequence,PBM E-score
1,CGGCTGGA,0.0497
2,CGAAGCTA,0.198
3,CCGGAATC,0.219
4,AGTTCCAT,-0.107
5,TCTGCAGA,-0.194
6,GCAATCGC,-0.113
7,CTGCCGAA,-0.0682
8,CGTGGTGC,-0.0202
9,CGCCGGGC,-0.0527
10,ATTTGGGA,0.301
11,CATGCCAC,-0.109
12,ACGAGAGG,-0.238
13,AAGGAGGT,-0.0668
14,CTCTTCAA,0.00436
15,AACCAGAA,0.281
16,GAAGACGC,0.304
17,CAAGACAC,0.0836
18,AGCAGCCA,0.35
19,ATCAGCCG,-0.264
20,CGGGCACG,0.107
21,TGGAACCA,0.357
22,AGTGGAGC,0.32

row,Sequence,PBM E-score
1,CGGATGCC,0.404
2,TGAAACAA,0.0585
3,CGGATTTC,-0.122
4,AAGCCGAT,-0.0786
5,CAATTGGG,-0.0107
6,ATGCTAAC,0.139
7,ACGGCACC,0.142
8,CAACCAAA,0.313
9,CAATGGCA,-0.159
10,GCGGTTCC,0.314
11,TGAGCCCA,0.0335
12,CGTAAGAA,-0.113
13,AGGCGCAT,0.0287
14,CAGGAACA,-0.125
15,GCCTGTAA,0.109
16,CGCTTCCC,0.273
17,GCTCCGGA,0.121
18,AATCTCGC,-0.0134
19,ATAGGGTC,-0.162
20,ATCTTCGC,-0.0394
21,ACATGTGA,-0.0765
22,GTCCTAAA,0.21

row,Sequence,PBM E-score
1,ACGTTCTC,-0.172
2,AGATCCAA,0.186
3,CCATCTAA,0.0606
4,AAAATTGC,-0.203
5,CGGTGCCA,0.00263
6,ACTGCGTA,0.062
7,ATTCCAAA,0.307
8,CATACTGG,0.209
9,AATAGTGA,0.0209
10,ACTGGAAA,0.0867
11,ATGGAACC,0.294
12,AGAAGCTG,0.348
13,ATGGATGA,-0.0514
14,CGCGTTAA,-0.167
15,CCGAAGGC,-0.158
16,TAGCCTCA,-0.053
17,AACTTCCC,-0.0101
18,CGCCATAG,-0.14
19,GCGGGCAA,-0.146
20,TGGAACAA,-0.0703
21,ACGCATCT,0.151
22,ACTGCACA,-0.211

# Source: the supplement of paper PMC3334620
